Measurements published in PubChem BioAssay AID602350 (Broad Institute, 2012).
Results with a measured potency or affinity are listed apart. Calls of active or inactive are those of the source.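 The calls were made as follows: active = absorbance falls by 30% or more versus neutral controls, with a potency fitted within twice the top valid dose; inconclusive = no clear call, values can overlap the other calls; inactive = change opposite to expected direction, plus the rest.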

The molecules below were run against Protein disulfide-isomerase (Homo sapiens) (UniProt P07237) (assay: PDI inhibitors, insulin aggregation turbidity, dose response, biochemical, absorbance, cherry-picked samples (AID 602350;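 also: 0% = neutral controls and -100% = rutin hydrate positive control wells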)). Details: recombinant PDI insulin aggregation, absorbance 650 nm, 90 min; series mostly up to 19.5 µM.
Protein disulfide-isomerase (Homo sapiens), sequence (P07237 whole entry, looked up): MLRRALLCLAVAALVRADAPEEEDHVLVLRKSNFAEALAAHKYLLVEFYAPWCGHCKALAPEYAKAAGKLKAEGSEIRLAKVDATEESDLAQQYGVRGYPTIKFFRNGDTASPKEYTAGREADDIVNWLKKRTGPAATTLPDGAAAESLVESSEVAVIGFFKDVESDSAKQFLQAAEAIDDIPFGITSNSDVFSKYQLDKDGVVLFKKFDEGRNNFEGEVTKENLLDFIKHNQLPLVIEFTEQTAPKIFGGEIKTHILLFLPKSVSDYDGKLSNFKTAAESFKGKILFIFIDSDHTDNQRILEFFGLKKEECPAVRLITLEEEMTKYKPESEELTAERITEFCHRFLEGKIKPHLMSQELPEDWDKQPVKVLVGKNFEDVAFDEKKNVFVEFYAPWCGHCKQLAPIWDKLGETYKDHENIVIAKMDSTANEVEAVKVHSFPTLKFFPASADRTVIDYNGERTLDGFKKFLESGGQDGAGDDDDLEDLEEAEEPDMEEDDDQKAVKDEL

outcome, inactive:
O=C(CNC(=O)c1n[nH]c2ccccc12)Nc1cc(Cl)ccc1Cl
Cn1c(=O)n(CCCOc2ccc(Br)cc2)c2ccccc21
Cc1ccc(C2=Nc3ccccc3SC(c3cccc([N+](=O)[O-])c3)C2)cc1 (stereo not drawn)
C[C@@H]1CN([C@@H](C)CO)C(=O)Cc2cc(NC(=O)Nc3ccccc3)ccc2O[C@@H]1CN(C)Cc1ccccc1
N#Cc1c(NCCCO)nc(-c2ccco2)c2c1CCCC2
N#Cc1ccccc1CSc1nnc(Cc2ccccc2)o1
Cc1nc(C(=O)Nc2cccc(Cl)c2Cl)nn1-c1cc(OC(C)C)c(Cl)cc1Cl
Cc1noc(C)c1S(=O)(=O)Nc1ccc2c(c1)CC(=O)N([C@H](C)CO)C[C@@H](C)[C@H](CN(C)S(=O)(=O)c1ccc(F)cc1)O2
CCN1CCN(Cc2ccc(NC(=O)c3cc(NC(=O)c4cc(-c5ccc(OC)cc5)n[nH]4)cc(OC)c3)cc2C(F)(F)F)CC1
CC1(C(=O)Nc2ccc3c(c2)OCCO3)CCN1C(=O)C1(c2ccc(Cl)cc2)CC1 (stereo not drawn)
CCCCn1c(N)c(N(CC(C)C)C(=O)c2cc(-c3ccncc3)nc3ccccc23)c(=O)[nH]c1=O
O=C1C[C@H](c2ccc(O)cc2)Oc2cc(O[C@@H]3O[C@H](CO)[C@@H](O)[C@H](O)[C@H]3O)cc(O[C@@H]3O[C@H](CO)[C@@H](O)[C@H](O)[C@H]3O)c21

Activity change, negative = inhibition, inactive:
CC[C@]12c3[nH]c4cc(-c5ccco5)ccc4c3CCN1C(=O)[C@@H](CC(=O)NCCCOC)C[C@@H]2C(=O)N1CCN(C(=O)C2CC2)CC1 0.067% [at 2.1 µM]
